Structures are written as SMILES. Active and inactive are the calls of the source. Unless noted, the rule behind the calls is not given here.

Results on 14 compounds are retold here after PubChem BioAssay.

The nature of test [1]: resazurin metabolic signal in HepG2 cells – cell-based, resazurin fluorescence, 24 h, PK04 Diversity Set, profiling panel (AID 1172). Note: test concentration not given here. The settings on record: HepG2 viability, higher = more signal.
The nature of test [2]: budding yeast growth changes without added modifier – OD600, strain BY4716, 24 h, basal condition, primary screen (AID 1173). Particulars: S. cerevisiae BY4716 growth, OD600, 24 h; higher = more signal, called active from +8 up or from −8 down.
Test [3] can be described thus: viability profiling in MM1S myeloma cells – cell-based, resazurin fluorescence, basal, 24 h, PK04 Diversity Set, profiling panel (AID 1174).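 Note: MM1S multiple myeloma cell line; test concentration not given here.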 The settings on record: higher = more signal, called active from +8 up or from −8 down.
The target in test [4] is Dihydroorotate dehydrogenase (quinone), mitochondrial (Plasmodium falciparum (isolate 3D7)) (UniProt Q08210). Nature of the test: inhibition of P. falciparum DHODH – biochemical, C-terminal His tag, absorbance 600 nm, primary screen (AID 1175).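 Note: recombinant parasite enzyme with a five histidine tag at its C terminus; test concentration not given here.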 Particulars: PfDHODH enzyme, DCIP absorbance 600 nm; higher = more signal, called active from +8 up or from −8 down.
Sequence of Dihydroorotate dehydrogenase (quinone), mitochondrial (Plasmodium falciparum (isolate 3D7)) (Q08210 whole entry, looked up): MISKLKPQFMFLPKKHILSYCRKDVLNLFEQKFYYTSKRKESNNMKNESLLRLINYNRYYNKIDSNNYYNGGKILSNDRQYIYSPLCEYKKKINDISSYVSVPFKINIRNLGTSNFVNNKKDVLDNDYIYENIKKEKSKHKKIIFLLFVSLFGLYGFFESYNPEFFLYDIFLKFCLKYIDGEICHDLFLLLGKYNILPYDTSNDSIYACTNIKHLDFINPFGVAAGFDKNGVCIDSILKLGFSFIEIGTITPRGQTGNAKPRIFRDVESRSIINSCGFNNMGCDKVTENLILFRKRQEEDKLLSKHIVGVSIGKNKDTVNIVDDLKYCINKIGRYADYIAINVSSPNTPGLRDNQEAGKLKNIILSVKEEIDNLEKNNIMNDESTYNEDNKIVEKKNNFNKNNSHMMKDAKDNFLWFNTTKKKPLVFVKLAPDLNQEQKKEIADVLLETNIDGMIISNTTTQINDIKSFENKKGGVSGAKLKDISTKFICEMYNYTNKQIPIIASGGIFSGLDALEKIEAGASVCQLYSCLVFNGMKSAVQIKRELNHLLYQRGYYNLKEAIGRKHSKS
Test [5] is described as follows: inhibition of PAO1 biofilm formation – strain PAO1, LB-PBS medium, absorbance 600 nm, primary screen (AID 1176). Note: test concentration not given here. Particulars: P. aeruginosa PAO1 growth/biofilm, A600, 12 h; higher = more signal.
Test [6] is described as follows: growth modulation of vineyard yeast isolate – strain RM11-1a, OD600, basal, 24 h, primary screen (AID 1177).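 Note: cultures grown under basal conditions with no added stressor; test concentration not given here.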 The settings on record: S. cerevisiae RM11-1a growth, OD600, 24 h; higher = more signal, called active from +8 up or from −8 down.
The nature of test [7]: growth of efflux-deficient E. coli DRC39 – strain DRC39, OD650, 24 h, E. coli filamentation inducers, primary screen (AID 1178).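 Note: growth measured as culture turbidity by optical density at 650 nm; test concentration not given here.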 Particulars: E. coli DRC39 acrAB, higher = more signal, called active from +8 up or from −8 down.
A short description of test [8]: growth of efflux-deficient E. coli DRC39 – strain DRC39, OD650, 48 h, E. coli filamentation inducers, primary screen (AID 1179).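 Note: screen aims at cell division blockers that make cells filament.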 Particulars: E. coli DRC39 delta-acrAB growth, higher = more signal, called active from +8 up or from −8 down.
Test [9] can be described thus: viability profiling in RPMI8226 myeloma cells – cell-based, resazurin fluorescence, basal, 24 h, PK04 Diversity Set, profiling panel (AID 1180).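 Note: RPMI8826 multiple myeloma cell line at 5000 cells per well; test concentration not given here.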 The settings on record: higher = more signal.
The target of test [10] is E3 ubiquitin-protein ligase XIAP (Homo sapiens) (UniProt P98170). Nature of the test: small molecules binding XIAP protein – biophysical, small-molecule microarray, fluorescence 635 nm, primary screen (AID 1181).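 Note: score merges 667 nm emission and signal to noise over triplicate slides.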 The settings on record: higher = more signal.
Sequence of E3 ubiquitin-protein ligase XIAP (Homo sapiens) (P98170 whole entry, looked up): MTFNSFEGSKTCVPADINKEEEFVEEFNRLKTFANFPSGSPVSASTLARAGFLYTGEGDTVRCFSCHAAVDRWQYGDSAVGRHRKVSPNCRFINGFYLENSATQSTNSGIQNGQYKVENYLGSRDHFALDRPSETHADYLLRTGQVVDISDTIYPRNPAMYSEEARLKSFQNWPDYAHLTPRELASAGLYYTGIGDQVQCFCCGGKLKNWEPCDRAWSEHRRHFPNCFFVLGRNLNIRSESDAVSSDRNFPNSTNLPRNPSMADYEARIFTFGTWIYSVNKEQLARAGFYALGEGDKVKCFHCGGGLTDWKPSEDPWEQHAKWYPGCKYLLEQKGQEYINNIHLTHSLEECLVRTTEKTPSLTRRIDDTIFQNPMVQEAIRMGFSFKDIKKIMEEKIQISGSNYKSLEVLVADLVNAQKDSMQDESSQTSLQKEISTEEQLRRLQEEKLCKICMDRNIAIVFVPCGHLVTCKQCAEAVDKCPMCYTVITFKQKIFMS

For the compound `CC(C)NC(=O)[C@@H]1c2ccccc2C(=O)N(CC23CC4CC(CC(C4)C2)C3)[C@H]1c1ccc(CO)cc1`, the z-score in [1] is 0.64; in test [2], -1.23 (inactive); in test [3], 0.955 (inactive); in test [5], 0.553 (inactive); in test [6], -1.52 (inactive); in [7] it was 0.765 (inactive). In addition, the z-score is 1.59 (inactive) in test [8] and 0.834 in [9]. Further, the composite z-score is 0.61 (inactive) in [4] and -0.0172 in test [10].

On to `CCOc1ccc(N2C(=O)/C(=C/C=C/c3ccccc3OC)S(=O)(=O)C2c2cccc([N+](=O)[O-])c2)cc1` (stereo not given), for which the z-score was 1.28 in test [1]; -1.52 (inactive) in test [2]; -2.33 (inactive) in test [3]; 1.07 (inactive) in test [5]; -1.44 (inactive) in test [6]; 0.777 (inactive) in test [7]. Moreover, the z-score in test [8] was 0.765 (inactive); in test [9] it was -0.548. Moreover, the composite z-score is -1.74 (inactive) in [4] and 0.0264 in test [10].

Consider `CC(CCN1CCCCc2nc(C)c(C)cc21)=NOC(C)CN1CCCCc2nc(C)c(C)cc21` (stereo not given), for which the z-score in [1] was 0.149; in test [2] it was -0.211 (inactive); in test [3], -0.29 (inactive); in test [5], 0.216 (inactive); in test [6], 0.596 (inactive); in test [7] it was 0.5 (inactive). The z-score was -0.024 (inactive) in test [8] and 0.643 in test [9]. In addition, the composite z-score in test [4] is 0.159 (inactive); in [10], 0.24.

For the compound `CC(C)CN1CCc2nc(-c3ccccc3)c3c(c2CC1)CO[C@@H](C)C3`, the z-score in test [1] was 0.652; in [2] it was -0.368 (inactive); in test [3], 0.389 (inactive); in test [5], -0.458 (inactive); in [6], -0.284 (inactive); in test [7], -0.274 (inactive). Also, the z-score was -0.328 (inactive) in [8] and 0.711 in [9]. The composite z-score was 0.496 (inactive) in [4] and -0.0964 in [10].

As for `CC(C)=CCCC(C)=CCON=C1C[C@@H](O)[C@@H](O)[C@@H]2[C@@H]3C(=O)N(C[C@@H]4CCCO4)C(=O)[C@@H]3CC[C@@H]12`, the z-score in test [1] is 0.502; in test [2], -0.242 (inactive); in test [3], -0.041 (inactive); in [5] it was -0.261 (inactive); in test [6] it was 0.348 (inactive); in test [7], 0.122 (inactive). Also, the z-score in test [8] was 0.511 (inactive); in test [9], 0.424. The composite z-score in test [4] is -0.111 (inactive); in test [10], -0.264.

Take `Cn1cccc1C(O)C1C=CC2C(=O)NC(=O)C2N1Nc1ccccn1` (stereo not given): the z-score in [1] was -1.49; in test [2], 0.784 (inactive); in [3], -1.28 (inactive); in [5] it was 0.543 (inactive); in test [6], -0.0064 (inactive); in test [7], -0.512 (inactive). In addition, the z-score is -0.204 (inactive) in test [8] and -0.868 in [9]. In addition, the values for the composite z-score in test [4] and in test [10] were 1.21 (inactive) and 0.203, respectively.

For `C=CC[C@@H]1C=C[C@H](ON=C[C@@H](OC)[C@H](C)C=CCC(=O)OC)[C@@H](CO)O1`, the z-score in [1] is -0.266; in test [2], -0.54 (inactive); in [3] it was -0.709 (inactive); in test [5] it was -0.537 (inactive); in test [6], 1.17 (inactive); in test [7], 0.456 (inactive). Moreover, the z-score is 0.732 (inactive) in test [8] and -0.707 in test [9]. For the same compound, the figures for the composite z-score in test [4] and in test [10] were 0.217 (inactive) and 0.32, respectively.

For `COc1ccccc1CN1C(=O)c2ccccc2[C@@H](C(=O)NCC(F)(F)F)[C@@H]1c1ccc(CO)cc1`, the z-score in [1] is 1.06; in [2] it was 0.403 (inactive); in [3], -1.15 (inactive); in test [5], 0.512 (inactive); in test [6] it was -0.0178 (inactive); in test [7], 0.796 (inactive). Further, the z-score in test [8] was 1.69 (inactive); in test [9] it was 0.268. Also, the composite z-score in [4] was 0.338 (inactive); in test [10] it was -0.148.

Take `O=C1O[C@@H](c2ccccc2)[C@@H](c2ccccc2)N2[C@@H](c3ccc(OCCO)cc3)[C@]3(C(=O)Nc4ccccc43)[C@@H](C(=O)N3CCN(c4ncccn4)CC3)[C@H]12`: the z-score was -0.18 in test [1]; 0.944 (inactive) in test [2]; -0.271 (inactive) in test [3]; 1.47 (inactive) in test [5]; 2.78 (inactive) in [6]; 0.142 (inactive) in [7]. In addition, the z-score in test [8] is 1.07 (inactive); in test [9] it was 0.652. The composite z-score in [4] was -2.37 (inactive); in test [10] it was -0.227.

Regarding `C#CCCCON=C1C[C@@H](O)[C@@H](O)[C@@H]2[C@@H]3C(=O)N(Cc4ccccc4)C(=O)[C@@H]3CC[C@H]12`, the z-score in test [1] is 1.02; in [2], -1.43 (inactive); in test [3] it was 0.582 (inactive); in [5], 0.495 (inactive); in test [6] it was -1.59 (inactive); in test [7], -0.039 (inactive). Besides, the figures for the z-score in test [8] and in test [9] were -0.923 (inactive) and 0.781, respectively. The composite z-score in test [4] is -0.794 (inactive); in test [10] it was -0.256.

In the case of `CCOC(=O)NN=C1C[C@@H](O)[C@@H](O)[C@@H]2[C@@H]3C(=O)N(C4CCCCC4)C(=O)[C@@H]3CC[C@@H]12`, the z-score in test [1] is -0.252; in [2], 0.126 (inactive); in test [3], -0.292 (inactive); in [5], 0.283 (inactive); in test [6], -0.845 (inactive); in test [7], -0.959 (inactive). For the same compound, the z-score was -0.499 (inactive) in test [8] and -0.145 in [9]. In addition, the results for the composite z-score in test [4] and in test [10] were -1.71 (inactive) and -0.102, respectively.

Consider `CO[C@H]1COC(=O)[C@@H]2CCCN2C(=O)CC=C[C@@H](C)[C@H](OC)COC(=O)CC=C[C@@H]1C`, for which the z-score in test [1] was 0.233; in [2] it was -1.16 (inactive); in test [3], 0.89 (inactive); in test [5] it was 0.696 (inactive); in test [6] it was -2.08 (inactive); in test [7] it was 1.04 (inactive). The z-score is 0.375 (inactive) in test [8] and -0.395 in test [9]. In addition, the composite z-score in [4] is -0.652 (inactive); in test [10] it was -0.137.

As to `COC(=O)C1=CCC(c2cccc(Cl)c2)O1` (stereo not given), the z-score was -0.0749 in test [1]; -3.58 (inactive) in test [2]; -0.232 (inactive) in test [3]; 0.216 (inactive) in [5]; -0.695 (inactive) in test [6]; -0.0684 (inactive) in [7]. Moreover, the z-score in test [8] is -0.0113 (inactive); in [9], -0.646. The composite z-score in test [4] is -0.861 (inactive); in test [10] it was -0.0962.

On to `COc1ccccc1CN1C(=O)c2ccccc2[C@@]2(Cc3ccccc3N(C(C)C)C2=O)[C@@H]1c1ccc(CO)cc1`, for which the z-score in test [1] is -0.643; in [2], 0.439 (inactive); in test [3], -0.647 (inactive); in test [5] it was 0.376 (inactive); in [6] it was -1.56 (inactive); in [7] it was 0.549 (inactive). Further, the figures for the z-score in test [8] and in [9] were 1.14 (inactive) and -0.457, respectively. The figures for the composite z-score in [4] and in [10] were -3.28 (inactive) and 0.161, respectively.
